From the supplement of paper PMC11417369
The full ranking holds about 25,000 sequences; the median of “ln(normalized median fluorescence intensity)” is about 9.7, and the highest 2% start at about 11. Many of the other results were omitted from the sample, so the highest values are more common in it than they were.

What follows are sequences tested on PfAP2-HC AP2 domain (GST-tagged) (assay: gcPBM binding intensity (ln(normalized median fluorescence intensity)); higher = stronger DNA binding).
Procedure, shortened: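 After 1 h on an Agilent 4 × 180k array of primer-extended double-stranded 36-bp intergenic genomic probes and negative controls, bound GST-tagged P. falciparum DNA-binding domains were detected with Alexa488 anti-GST antibody and scanned at 488 nm. The domains had been expressed in E. coli, and binding took place in 1× PBS with 1% milk, 0.2 mg/ml BSA, 0.5% salmon testes DNA and 0.03% Triton X-100. Binding intensity is the highest Masliner-normalised natural-log median intensity across replicate spots of either probe orientation.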

Sequence | gcPBM binding intensity (ln)
TGTATGATAACTATAGTGCATTTGGTAATTTTTCCA | 9.51
TTTTTTTTTCTCCATACACACTTGATAAAACTTTTT [CACACA_site4512] | 9.64
ATTAAATCCGCACGCACACACACATATTAATAAAAA [CACACA_site3992] | 11.1
ATATTAAGTTTTATTACACACTCTCAATTTTTATTT [CACACA_site4206] | 9.87
AATACAATTTATAACACACACACAAGAATACCTATA [CACACA_site6705] | 11.1
AAAAAAAAAAAACATACACACAAATAAATACATACA [CACACA_site6073] | 10.1
CAACAAAATAAACACACACACACAAACACAAAAAAA [CACACA_site5806] | 11.4
AATATTAAAAACAAAACACACAAAAAAAAATAAACT [CACACA_site6470] | 10.2
AAGGAATAATATAAAACACACACATAAATATAAATA [CACACA_site9115] | 11.4
TAACCTAAAATAACTACACACACATAAAAAAAAAAA [CACACA_site8807] | 11.2
TATATATATAGACACACACACACATATATATATATA [CACACA_site9366] | 10.7
CATACAGATATATATACACACATACAGATAAATACA [CACACA_site4592] | 9.95
AAAAAAAAAAAAAACACACACACACCCATAAATATA [CACACA_site151] | 11.2
TCATTTCACAAACACACACACACAATATATTTCCTT [CACACA_site3905] | 10.3
ATACAACAAAAATAAGCACACACAAATATACATACA [CACACA_site9201] | 10.8
AAAAAAAAAAAACATACACACATACATACAGATATA [CACACA_site4681] | 10.1
TATAAATAAATATACACACACACATATAAATATGTA [CACACA_site6504] | 10.4
ACACGCACATATATATAAATATATATATATATAAAT [CACACA_negctrl_site1781] | 10.1
AAAAAAAAAAAAAAAACACACACAACACCCATACCT [CACACA_site9208] | 10.4
CCTTTAAGCAAAAACACACACACATATATATATATA [CACACA_site348] | 10
ATATACAAAGGATTAACACACATATTATTATAGATA [CACACA_site6966] | 9.87
ATGATGTGCTTTAAAAGTACTTAAGTTATATTCTTT [XGTACX_site7127] | 9.7
AAGACACAAAAACACACACACATACATACATACATA [CACACA_site454] | 10.3
GATTATTTTATAAGTACACACATTTATCTATAATAA [CACACA_site7256] | 9.69

Sequence | gcPBM binding intensity (ln)
TTTATTTATTAATACACACACACACCCCCACAAAAT [CACACA_site240] | 11.4
TTTCTTTTTTCTGTTATTATTATAAAACGATATTTA [TGCATGCA_negctrl_site167] | 9.58
GCTTTTGTCATGTGCACACACGTATATATTATATAT [CACACA_site6146] | 10.9
CAAGCACACGGACACACACACACACGCGCACGCACA [CACACA_site6307] | 11.3
AAAAAAAAAAAACACACACACAAAAAAAAATATATA [CACACA_site1105] | 11.3
GTAGAGAAAAAAATGTGGACACAAAAAATAAAAAGG [XGTACX_site4058] | 9.79
AAAAACCATGGGCACACACACATAATATATAATATA [CACACA_site1425] | 10.4
AGAGAATAAATATAAAGTACATATATAAATATATAT [XGTACX_site5055] | 9.7
ATTAAATACATTAACACACACACAAATAAATACATA [CACACA_site5583] | 10.4
TATTGTTGTTCATGTACACACTATAATAAAAGCAAT [CACACA_site6148] | 9.62
ATCGGTAATATTAACACACACATTTATTTATATTTA [CACACA_site6638] | 10.1
GTAGAGCATAATAAAACACACACATACATACATATA [CACACA_site8217] | 10.4
TATATATATATGTGTACACATTTGTCAGATTATATA [CACACA_site4813] | 9.79
GACATATTCCCCCCCACACACACACCCACATACATA [CACACA_site2302] | 11.1
CTTATATAATTCGATAGTACATATTTTTATATATAT [XGTACX_site4045] | 9.68
TATATATATATATATACACACATACAGATATATATT [CACACA_site4629] | 9.88
TACATATTTATATACACACACACACGGATATTTATA [CACACA_site7239] | 11
ATAATAAGGTTAAGCACACATATTACATATATAACT [CACACA_site3356] | 10
AGGAAAAAAGAAAAAACACACATAAATATATATATA [CACACA_site3085] | 9.74
ATAGCATATATTTTTTGTACATATGTTATATATATA [XGTACX_site2184] | 9.66
TTTTTTTTGTTCTATACAATTATAAAAATAAAATAT [XGTACX_negctrl_site53] | 9.06
ATATCTAAATATATTACACACAGATATCTTCCTATA [CACACA_site3701] | 9.87
AATACATACAGACACACACACACATATATATATATA [CACACA_site3558] | 11.5
ATATATTTATATTGTACACACATTTATGCATATATA [CACACA_site7502] | 9.96

Sequence | gcPBM binding intensity (ln)
TATACACCCAGACACACACACACACCCAAAAAAAAA [CACACA_site497] | 10.9
TTTTAATTAAGACACACACACACATATAAATATGTA [CACACA_site7144] | 11
CGAAAGAAAAAAAGCACACACAGTTTTGAGCAATGA [CACACA_site2109] | 10.1
ACCGTGGGAAGACACACACACACACCCACATATATA [CACACA_site333] | 11
TCATAGTATGGACACACACACACACCCATATATATA [CACACA_site5033] | 11.2
AATATTTATAAAGACACACAAACAAAAAGGATAAAA [CACACA_site2985] | 10.3
AATAAATATATATTCACACACAAACATATATATATA [CACACA_site4023] | 10
TCTTCCATTTTTATTACACACATAAATATGAAATCG [CACACA_site3471] | 9.74
TTATTTTTATTATTTTGTATATATATTTATAGAAAA [XGTACX_negctrl_site465] | 9.28
ATTCTATATATATAAACACACAAATATTTTTATATA [CACACA_site1677] | 9.65
TGCATATACTCAAGCACACATATATATATATATATA [CACACA_site4733] | 9.71
ATAAATAAAGGACACACACACACACTAGAAAAAAAA [CACACA_site5450] | 11.1
CCATTTACATTGTGAAGTACTAAAAAAAAATGTAGA [XGTACX_site7882] | 9.48
CATATACATAAACACACACACACATAAATAAATATA [CACACA_site4864] | 10.6
ATATATAAATTTTAGTGTACATTAATTTTTTTTTTT [XGTACX_site7782] | 9.64
TACATATTACTATTCAGTACATATTTTTTTTTCATT [XGTACX_site7468] | 9.81
ATATAATATACTTATTGTACTTATTTAAAATACTAA [XGTACX_site4266] | 9.58
AAAAAAAATATATATGCACACACAAAAAAACAAATT [CACACA_site8349] | 10.2
TAAAATATATAAAACTGTACATTTTAAAGGCACAAC [XGTACX_site8342] | 9.98
CATTTGCACACGCACACACACATAAAAAGAAAAATA [CACACA_site6297] | 11.1
ATATATCCAAATAGATTACATATATATATATAGATA [TGCATGCA_negctrl_site277] | 9.5
AGATATAAGAAAAGCACACACACACTAGAAAAAAAA [CACACA_site5559] | 11
AGCCACTTAAAATACACACACACCAAAAAAAAAAAA [CACACA_site5497] | 10.2
TTATATATAGATCACACACACACACCGGTTTTAAAA [CACACA_site4220] | 11.2

Sequence | gcPBM binding intensity (ln)
TACCTATACAGACACACACACACACGCCCACAAAAA [CACACA_site6375] | 11.1
TACTTTTTTCCTATTATGTTTCTTATTTTTATAAAT [XGTACX_negctrl_site561] | 9.78
ATGTAACATAGGAAATGTACATATAAATATAATTTA [XGTACX_site6452] | 9.77
TACATCTGTAATGTGTGTACATATATGTATATATTT [XGTACX_site1805] | 9.87
TACACGCTAAAATACACACACACACCCACATATATA [CACACA_site4153] | 10.6
AATATATGGTTTCATGATATAAAATTCAATTTAATG [GTGCAC_negctrl_site610] | 9.51
AAAAAAAAAAAACACACACACACACCCATACATACA [CACACA_site707] | 11.4
AAAAAGGATAAACACACACACACACCGATATATATA [CACACA_site8206] | 11
TATTTTTCTTTTTAAAAATATATCACATGAACATTA [XGTACX_negctrl_site183] | 9.39
TATCAAAATTAGTATACACACAAAATTAATCAAATA [CACACA_site7117] | 9.86
TAATTATGCAGACACACACACACACCCAACTAAAAA [CACACA_site2569] | 10.4
AAAAAAAAAATACATACACACACACCCACCCATATA [CACACA_site9187] | 10.5
TTTTTTCTTTTTATGTGTACTTATTTTATTTAATAA [XGTACX_site1080] | 9.76
TTTATTTATTAATACACACACACACCCAGACAAAAT [CACACA_site4292] | 11.3
TTAATACCCGGACACACACACACAAAATAAAATACA [CACACA_site4296] | 10.6
ATTAGTGACATTATTACACACAAAAGAAAACAGAAA [CACACA_site3984] | 9.99
ACGTTAAAAACAAGTTGTACACAATAAATTATTCTT [XGTACX_site6321] | 9.75
AATAGTAAAAGATATACACACACCAAAAAATATAAT [CACACA_site5293] | 10.3
ATTAAATACATTAACACACACACAAATATATACATA [CACACA_site2881] | 10.7
AATGTACACGCACCCACACACAAACAAATATAAATA [CACACA_site7319] | 11.6
TATATAAATAGACACACACACATATAAATATAAATA [CACACA_site6503] | 10.4
GGTATATTAAAATAGGTGCATAAAACTAAGAGAAAA [GTGCAC_site9781] | 9.73
AAATAAAAAGGGTGCACACAAAAATATATATATATA [CACACA_site1728] | 9.94
AAAAAAAAAAAAAAAACACACACATATATATAATAT [CACACA_site9038] | 10.3
